Test results published in PubChem BioAssay.
Measured potencies and affinities stand elsewhere. Results filed as inconclusive are left out. The source made the active and inactive calls. Unless noted, the rule behind the calls is not given here.

What was measured:
[1] = cytotoxicity in PAX8-dependent RMG-1 cells, dose response, cell-based, cherry-pick (AID 687029;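 active = signal drop whose fitted half-maximal concentration is at most twice the top valid dose, in every test run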;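 note: cells exposed to compound for 96 hours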)
[2] = cytotoxicity in IOSE-T80 ovarian epithelial cells, dose response, selectivity assay for PAX8 inhibitor project, cell-based, cherry-pick (AID 687032;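 active = fitted half-maximal concentration for viability loss no higher than twice the top valid dose, in every repeat run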;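 note: cells exposed to compound for 96 h before reading; 0% = neutral control wells and -100% = 2 µM mitoxantrone kill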)
[3] = inhibitors of CMV-promoter luciferase reporter, dose response, counter-screen for Pax8 inhibitor project, cell-based, HEK293, luminescence, dry powder (AID 743020;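 active = signal-lowering compounds whose fitted half-maximal concentration is at or below twice the top tested dose in every run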;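 note: HEK293 cells stably expressing the CMV luciferase reporter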)
[4] = non-specific cell cytotoxicity, dose response, cytotoxicity control for PAX8 inhibitor project, plate reader, dry powder samples (AID 743021)
[5] = IGROV1 ovarian cancer cell cytotoxicity, dose response, PAX8 inhibitor project, plate reader, dry powder samples (AID 743043);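 note: more negative means fewer viable cells or more cytotoxicity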
[6] = NIH:OVCAR-3 ovarian cancer cell cytotoxicity, dose response, PAX8 inhibitor project, plate reader, dry powder samples (AID 743044); details: max activity: at 35 µM, active compounds read low unless noted
[7] = IOSE-T80 ovarian epithelial cell cytotoxicity, dose response, cytotoxicity control for PAX8 inhibitor project, plate reader, dry powder samples (AID 743045);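 note: 0% = neutral control median and -100% = positive control median; more negative values mean more cell killing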
[8] = A2780 ovarian cancer cell cytotoxicity, dose response, cytotoxicity control, plate reader, dry powder samples (AID 743046);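 note: 0% = neutral control wells and -100% = cytotoxic reference compound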
[9] = cytotoxicity in OVCAR8 ovarian cancer cells, dose response, PAX8 project, cell-based, plate reader, dry powder samples (AID 743197)
[10] = A549 cell cytotoxicity, dose response, cytotoxicity control, plate reader, cherry-pick, antagonist series (AID 743412);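 note: 0% = neutral control wells and -100% = positive control wells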
[11] = HepG2 cell cytotoxicity, dose response, cytotoxicity control, plate reader, cherry-pick, antagonist series (AID 743416);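 note: 0% = neutral control wells and -100% = positive control wells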

Measured: max activity

C[C@@H]1CCCCO[C@H](CN(C)CC2CCCCC2)[C@H](C)CN([C@H](C)CO)C(=O)c2cc(NS(=O)(=O)c3ccc(Cl)cc3)ccc2O1
inactive: [1] | [2] | [3] | [4] | [5] | [6] 10.1% | [7] | [8] | [9]

COc1ccc(S(=O)(=O)N2CCCCN3[C@H](CO)[C@@H](c4ccc(C#CC(C)C)cc4)[C@H]3C2)cc1
inactive: [1] | [2] | [3] | [4] | [5] | [7]

O=C(CN1C(=O)c2ccccc2S1(=O)=O)c1ccccc1Cl
not listed: [9]
inactive: all other assays above

C[C@H](CO)N1C[C@H](C)[C@@H](CN(C)Cc2ccc(C(F)(F)F)cc2)OCCCC[C@H](C)Oc2ccc(NC(=O)Nc3ccc(F)cc3)cc2C1=O
inactive: [1] | [2] | [3] | [4] | [5] | [7]

C[C@H]1CN([C@@H](C)CO)C(=O)Cc2cc(NC(=O)Nc3ccc(C(F)(F)F)cc3)ccc2O[C@H]1CN(C)C(=O)Nc1ccc(C(F)(F)F)cc1
inactive: [1] | [2] | [3] | [4] | [5] | [6] 24.3% [at 0.56 µM, active compounds read low] | [7] | [9]

Cc1noc(C)c1S(=O)(=O)Nc1ccc2c(c1)C(=O)N([C@@H](C)CO)C[C@H](C)[C@H](CN(C)C(=O)Nc1ccc(C(F)(F)F)cc1)OCCCC[C@H](C)O2
inactive: [1] | [2] | [3] | [4] | [5] | [6] -38.6% | [7] | [9]

COc1cccc(S(=O)(=O)N2CC[C@@H]3[C@H](CO)Nc4ccc(C5=CCCCC5)cc4[C@@H]32)c1
inactive: [1] | [2] | [3] | [4] | [5] | [6] 12.1% [at 0.5 µM, active compounds read low] | [7] | [9]

CC(C)CC#Cc1ccc([C@@H]2[C@@H](CO)N3CCCCN(S(=O)(=O)c4ccc(F)cc4)C[C@H]23)cc1
inactive: [1] | [2] | [3] | [4] | [5] | [6] 15.4% [at 16 µM, active compounds read low] | [7] | [9]

COc1ccc(S(=O)(=O)N2CCCCN3[C@H](C2)[C@@H](c2ccc(C#CC(C)C)cc2)[C@@H]3CO)cc1
inactive: [1] | [2] | [3] | [4] | [5] | [6] 10.6% [at 8 µM, active compounds read low] | [7] | [8] | [9]

C[C@H](O)C#Cc1cnc2c(c1)C(=O)N([C@H](C)CO)C[C@H](C)[C@H](CN(C)Cc1ccc(-c3ccccc3)cc1)O2
inactive: [1] | [2] | [3] | [4] | [5] | [6] 9.01% [at 0.26 µM, active compounds read low] | [7] | [8] | [9]

C[C@@H]1CN([C@@H](C)CO)S(=O)(=O)c2ccc(C#Cc3ccccc3F)cc2O[C@@H]1CN(C)C(=O)c1ccc2c(c1)OCO2
inactive: [1] | [2] | [3] | [4] | [5] | [7]

C[C@@H]1CN([C@H](C)CO)C(=O)c2cc(NC(=O)Nc3ccc(C(F)(F)F)cc3)ccc2O[C@@H](C)CCCCO[C@@H]1CN(C)Cc1ccc(Cl)c(Cl)c1
inactive: [1] | [2] | [3] | [4] | [5] | [7]

C[C@H]1CCCCO[C@@H](CN(C)S(=O)(=O)c2cccs2)[C@@H](C)CN([C@@H](C)CO)C(=O)c2cc(NC(=O)NC3CCCCC3)ccc2O1
inactive: [1] | [2] | [3] | [4] | [5] | [6] -5.85% [at 8 µM, active compounds read low] | [7] | [8] | [9]

C[C@@H]1CN([C@H](C)CO)C(=O)c2cc(NS(=O)(=O)c3ccc(F)cc3)ccc2O[C@@H](C)CCCCO[C@H]1CN(C)Cc1ccccc1
inactive: [1] | [2] | [3] | [4] | [5] | [6] 22.1% [at 1 µM, active compounds read low] | [7] | [9]

C[C@@H]1CN([C@H](C)CO)S(=O)(=O)c2ccc(C#Cc3ccncc3)cc2O[C@H]1CN(C)C(=O)Nc1ccc2c(c1)OCO2
inactive: [1] | [2] | [3] | [4] | [5] | [6] -26.8% [at 16 µM, active compounds read low] | [7] | [8] | [9]

O=C(Nc1ccc(F)cc1)N1CCCCN2[C@@H](CO)[C@@H](c3ccc(-c4cccc(F)c4)cc3)[C@@H]2C1
inactive: [1] | [2] | [3] | [4] | [5] | [6] -20% | [7] | [9]

N#Cc1cccc(-c2ccc3c(c2)[C@@H]2[C@@H](CCN2S(=O)(=O)c2ccc(F)cc2)[C@@H](CO)N3)c1
inactive: [1] | [2] | [3] | [4] | [5] | [6] 5.91% | [7] | [9]

Cc1ccc(S(=O)(=O)Nc2ccc3c(c2)C(=O)N([C@H](C)CO)C[C@H](C)[C@@H](CN(C)S(=O)(=O)c2cccs2)OCCCC[C@H](C)O3)cc1
inactive: [1] | [2] | [3] | [4] | [5] | [7]

C[C@@H]1CN([C@H](C)CO)C(=O)c2c(c3ccccc3n2C)-c2ccccc2CO[C@H]1CN(C)S(=O)(=O)c1cccc(F)c1
inactive: [1] | [2] | [3] | [4] | [5] | [6] -15.8% [at 0.26 µM, active compounds read low] | [7] | [9]

COc1ccc(NC(=O)Nc2ccc3c(c2)CC(=O)N([C@@H](C)CO)C[C@@H](C)[C@@H](CN(C)Cc2ccc(Oc4ccccc4)cc2)O3)cc1
inactive: [1] | [2] | [3] | [4] | [5] | [6] 14.4% [at 18 µM, active compounds read low] | [7] | [8] | [9]

C[C@@H]1CN([C@H](C)CO)C(=O)c2cc(NC(=O)Nc3ccc(F)cc3)ccc2O[C@@H](C)CCCCO[C@H]1CN(C)S(=O)(=O)c1ccc(F)cc1
inactive: [1] | [2] | [3] | [4] | [5] | [6] -9.65% [at 0.5 µM, active compounds read low] | [7] | [9]

C[C@H]1CCCCO[C@@H](CN(C)S(=O)(=O)c2cccs2)[C@@H](C)CN([C@@H](C)CO)C(=O)c2cc(NS(=O)(=O)c3ccc(Cl)cc3)ccc2O1
inactive: [1] | [2] | [3] | [4] | [5] | [7]

Cc1noc(C)c1NC(=O)Nc1cccc2c1O[C@H](CN(C)Cc1ccc(C(F)(F)F)cc1)[C@H](C)CN([C@@H](C)CO)C2=O
inactive: [1] | [2] | [3] | [4] | [5] | [6] -18.3% | [7] | [9]

C[C@H]1CCCCO[C@H](CN(C)S(=O)(=O)c2ccc(Cl)cc2)[C@@H](C)CN([C@@H](C)CO)C(=O)c2cc(NS(=O)(=O)c3ccc(F)cc3)ccc2O1
inactive: [1] | [2] | [3] | [4] | [5] | [6] -9.44% [at 4.2 µM, active compounds read low] | [7] | [9]

COc1ccccc1-c1ccc2c(c1)[C@H]1[C@H](CCN1C(=O)C1CCCCC1)[C@@H](CO)N2
inactive: [1] | [2] | [3] | [4] | [5] | [7]

N#C[C@H]1[C@H](c2ccc(C#CC3CCCCC3)cc2)[C@H](CO)N1C(=O)Nc1ccc(F)cc1
inactive: [1] | [2] | [3] | [4] | [5] | [6] -34% [at 0.5 µM, active compounds read low] | [7] | [9]

C[C@H]1CN([C@@H](C)CO)C(=O)c2cccc(NC(=O)Nc3ccc(F)cc3)c2O[C@H]1CN(C)C(=O)Nc1ccc(C(F)(F)F)cc1
inactive: [1] | [2] | [3] | [4] | [5] | [6] 10.2% [at 0.26 µM, active compounds read low] | [7] | [8] | [9]

O=C(Nc1ccc(F)cc1)N1CC(=O)N2[C@@H](CO)[C@@H](c3ccc(C#Cc4ccc(F)cc4)cc3)[C@@H]2C1
not listed: [6] | [9] | [10] | [11]
inactive: all other assays above

CCSCCc1nnc(NC(=O)Nc2cccc(C(F)(F)F)c2)s1
inactive: [1] | [2] | [3] | [4] | [5] | [7]

C[C@@H]1CN([C@H](C)CO)C(=O)c2cc(NS(=O)(=O)c3ccccc3)ccc2O[C@@H](C)CCCCO[C@@H]1CN(C)CC1CCCCC1
not listed: [6] | [9] | [10] | [11]
inactive: all other assays above

CC(C)CC1NC(=S)N(Cc2ccccc2)C1=O (stereo not drawn)
not listed: [6] | [9] | [10] | [11]
inactive: all other assays above

COc1ccc2c3c([nH]c2c1)[C@H](CO)N(C(=O)Nc1cccc(F)c1)CC31CCN(S(=O)(=O)c2cccc(C)c2)CC1
not listed: [6] | [9] | [10] | [11]
inactive: all other assays above

CO[C@H]1CN(C)C(=O)c2cc(NC(=O)c3ccc(-c4ccccc4)cc3)ccc2OC[C@@H](C)NC[C@@H]1C
inactive: [1] | [2] | [3] | [4] | [5] | [7]

COc1ccccc1C(=O)Nc1ccc2c(c1)C(=O)N(C)[C@@H]1CC[C@@H](CC(=O)NCc3ccc(Cl)c(Cl)c3)O[C@H]1CO2
not listed: [6] | [9] | [10] | [11]
inactive: all other assays above
